What all share (details): mRNA level, 48 h; actives raise or lower the signal
Read-out in assay [1]: Bcl-2 (BID) gene, BID (gene 637)
Put plainly: LTEA_HepaRG_BID: Life Technologies and Expression Analysis (LTEA) Assay for Bcl-2 (BID) gene using HepaRG (AID 2283476). A digest of the protocol:
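Duplicate 48 h treatments of HepaRG cells in serum-free induction medium spanned 100 uM downward in half-log steps, 0.5% DMSO. Transcript change quantified by qRT-PCR against three housekeeping genes, fitted up or down versus DMSO.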

Read-out in another assay: Caspase-3 (Homo sapiens) (UniProt P42574)
Put plainly: LTEA_HepaRG_CASP3: Life Technologies and Expression Analysis (LTEA) Assay for cysteine-aspartic acid protease (CASP3) using HepaRG (AID 2283477). In short, it runs like this:
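Read-out is CASP3 mRNA level by TaqMan qRT-PCR in human HepaRG cells after 48 h chemical exposure. Eight half-log concentrations topping at 100 uM were tested in 0.5% DMSO; gain or loss was fitted relative to DMSO.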

Read-out in assay [2]: Cytochrome P450 (CYP24A1), CYP24A1 (gene 1591)
The experiment in a line: LTEA_HepaRG_CYP24A1: Life Technologies and Expression Analysis (LTEA) Assay for Cytochrome P450 (CYP24A1) using HepaRG (AID 2283478). A digest of the protocol: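 HepaRG, 48 h chemical exposure, 8-pt half-log CRC from 100 uM, 0.5% DMSO vehicle, duplicates. Endpoint: CYP24A1 mRNA by Fluidigm TaqMan qRT-PCR, normalized ACTB/GAPDH/POLR2A; gain/loss fit vs DMSO.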

Read-out in assay [3]: Cytochrome P450 (CYP1A2), CYP1A2 (gene 1544)
The experiment in a line: LTEA_HepaRG_CYP1A2: Life Technologies and Expression Analysis (LTEA) Assay for Cytochrome P450 (CYP1A2) using HepaRG (AID 2283479). In short, it runs like this: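 CYP1A2 transcript induction or loss, quantified by Fluidigm qRT-PCR against three housekeeping genes, was fitted bidirectionally against 0.5% DMSO controls. Human HepaRG cells received eight half-log concentrations from 100 uM over 48 h.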

Read-out in assay [4]: cysteine-aspartic acid protease (CASP8), CASP8 (gene 841)
Put plainly: LTEA_HepaRG_CASP8: Life Technologies and Expression Analysis (LTEA) Assay for cysteine-aspartic acid protease (CASP8) using HepaRG (AID 2283480). In short, it runs like this: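 Concentration-response in duplicate up to 100 uM (half-log steps, 0.5% DMSO) on differentiated HepaRG cultures for 48 h. Expression change of CASP8 mRNA is determined by TaqMan qRT-PCR with housekeeping-gene normalization.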

Read-out in assay [5]: Cytochrome P450 (CYP2B6), CYP2B6 (gene 1555)
The experiment in a line: LTEA_HepaRG_CYP2B6: Life Technologies and Expression Analysis (LTEA) Assay for Cytochrome P450 (CYP2B6) using HepaRG (AID 2283481). In short, it runs like this:
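HepaRG cells plated 48 h, switched to serum-free induction medium, then dosed 48 h (8 points, half-log from 100 uM, 0.5% DMSO). RNA isolated; CYP2B6 expression measured by qRT-PCR; gain or loss fitted relative to DMSO.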

Read-out in assay [6]: Cytochrome P450 2C19 (Homo sapiens) (UniProt P33261)
The experiment in a line: LTEA_HepaRG_CYP2C19: Life Technologies and Expression Analysis (LTEA) Assay for CYP2C19 using HepaRG (AID 2283482). A digest of the protocol:
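Transcript levels of CYP2C19 were quantified by qRT-PCR after HepaRG cells were treated for 48 hours with test chemicals up to 100 uM (eight half-log concentrations, 0.5% DMSO vehicle). Gain or loss of signal was fitted relative to DMSO.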

Read-out in another assay: CYP2C8 (gene 1558)
Put plainly: LTEA_HepaRG_CYP2C8: Life Technologies and Expression Analysis (LTEA) Assay for CYP2C8 using HepaRG (AID 2283483). A digest of the protocol: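 This is a transcriptional endpoint in HepaRG cultures: 48 h exposure, highest concentration 100 uM. CYP2C8 mRNA is quantified by TaqMan qRT-PCR.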

Read-out in a further assay: CYP2C9 (gene 1559)
The experiment in a line: LTEA_HepaRG_CYP2C9: Life Technologies and Expression Analysis (LTEA) Assay for CYP2C9 using HepaRG (AID 2283484). In short, it runs like this: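 Eight-point concentration-response (highest 100 uM, half-log dilutions) in HepaRG cells for 48 h; CYP2C9 expression by qRT-PCR normalized to ACTB, GAPDH, POLR2A. Bidirectional fit, DMSO baseline.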

Read-out in a further assay: CYP2E1 (gene 1571)
The experiment in a line: LTEA_HepaRG_CYP2E1: Life Technologies and Expression Analysis (LTEA) Assay for CYP2E1 using HepaRG (AID 2283485). A digest of the protocol:
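CYP2E1 transcript measured by Fluidigm qRT-PCR against three housekeeping genes in human HepaRG cells treated 48 h (top 100 uM, half-log steps, 0.5% DMSO vehicle). Gain or loss fitted relative to DMSO baseline.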

Read-out in a further assay: CYP4A11 (gene 1579)
Put plainly: LTEA_HepaRG_CYP4A11: Life Technologies and Expression Analysis (LTEA) Assay for CYP4A11 using HepaRG (AID 2283486). In short, it runs like this:
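HepaRG, 48 h chem exposure, 8 conc (100 uM top, half-log), 0.5% DMSO vehicle; qRT-PCR readout, housekeeping-gene normalized; bidirectional curve fit vs DMSO baseline.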

Read-out in assay [7]: Cytochrome P450 3A4 (Homo sapiens) (UniProt P08684)
The experiment in a line: LTEA_HepaRG_CYP3A4: Life Technologies and Expression Analysis (LTEA) Assay for CYP3A4 using HepaRG (AID 2283487). A digest of the protocol:
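In a human hepatic line (HepaRG), duplicate wells were treated 48 h with up to 100 uM chemical in half-log dilutions. Endpoint: CYP3A4 mRNA induction or loss relative to 0.5% DMSO vehicle, by qRT-PCR.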

Read-out in assay [8]: DNA damage-inducible transcript 3 (DDIT3), DDIT3 (gene 1649)
Put plainly: LTEA_HepaRG_DDIT3: Life Technologies and Expression Analysis (LTEA) Assay for DNA damage-inducible transcript 3 (DDIT3) using HepaRG (AID 2283488). In short, it runs like this:
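DDIT3 transcript was quantified by qRT-PCR with ACTB/GAPDH/POLR2A normalization after 48 h chemical treatment of differentiated HepaRG cells in 0.5% DMSO. Dosing was eight-point, half-log, top 100 uM, duplicate wells. Curves fitted bidirectionally versus DMSO.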

Read-out in assay [9]: Pro-epidermal growth factor (Homo sapiens) (UniProt P01133)
Put plainly: LTEA_HepaRG_EGF: Life Technologies and Expression Analysis (LTEA) Assay for Epidermal growth factor (EGF) using HepaRG (AID 2283489). In short, it runs like this:
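HepaRG, 48 h dosing, 100 uM top, half-log x8, 0.5% DMSO. Readout: TaqMan qRT-PCR (Fluidigm array), housekeeping-normalized. Gain or loss of signal fit vs DMSO.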

Read-out in assay [10]: Early growth response protein 1 (EGR1) transcription factor, EGR1 (gene 1958)
Put plainly: LTEA_HepaRG_EGR1: Life Technologies and Expression Analysis (LTEA) Assay for Early growth response protein 1 (EGR1) transcription factor using HepaRG (AID 2283490). A digest of the protocol:
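EGR1 expression change in human HepaRG after 48 h chemical exposure, assessed by housekeeping-normalized qRT-PCR; concentration-response up to 100 uM, fitted in both directions against DMSO controls.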

Read-out in assay [11]: Ezrin (EZR), EZR (gene 7430)
Put plainly: LTEA_HepaRG_EZR: Life Technologies and Expression Analysis (LTEA) Assay for Ezrin (EZR) using HepaRG (AID 2283491). In short, it runs like this: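 Gain or loss of EZR mRNA is scored relative to 0.5% DMSO in human HepaRG cultures treated 48 h with test chemicals in duplicate, eight half-log concentrations from 100 uM.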

Read-out in assay [12]: Cytochrome P450 3A7 (Homo sapiens) (UniProt P24462)
Put plainly: LTEA_HepaRG_CYP3A7: Life Technologies and Expression Analysis (LTEA) Assay for CYP3A7 using HepaRG (AID 2283492). In short, it runs like this:
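Human HepaRG liver cells, 48 h post-plating, switched to serum-free induction medium and exposed in duplicate for 48 h. Dosing: 100 uM top, half-log dilutions, 8 points, 0.5% DMSO vehicle. Read-out: CYP3A7 mRNA, gain or loss fitted against DMSO baseline.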

Read-out in a further assay: CYP3A5 (gene 1577)
The experiment in a line: LTEA_HepaRG_CYP3A5: Life Technologies and Expression Analysis (LTEA) Assay for CYP3A5 using HepaRG (AID 2283493). In short, it runs like this:
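mRNA levels were quantified by qRT-PCR on Fluidigm arrays and normalized to three housekeeping genes. Differentiated HepaRG cells received 48 h exposure (top 100 uM, half-log steps, 0.5% DMSO vehicle, duplicate); bidirectional fitting versus DMSO.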

Read-out in assay [13]: Fatty Acid-Binding Protein 1 (FABP1), FABP1 (gene 2168)
The experiment in a line: LTEA_HepaRG_FABP1: Life Technologies and Expression Analysis (LTEA) Assay for Fatty Acid-Binding Protein 1 (FABP1) using HepaRG (AID 2283494). In short, it runs like this: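 Values reflect bidirectional concentration-response fitting of FABP1 mRNA change against 0.5% DMSO controls. Human HepaRG cultures received eight half-log doses (top 100 uM) for 48 h; expression quantified by TaqMan qRT-PCR with housekeeping-gene normalization.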

Read-out in assay [14]: Cytochrome P450 4A22 (Homo sapiens) (UniProt Q5TCH4)
Put plainly: LTEA_HepaRG_CYP4A22: Life Technologies and Expression Analysis (LTEA) Assay for Cytochrome P450 4A22 (CYP4A22) using HepaRG (AID 2283495). A digest of the protocol: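 Readout is CYP4A22 transcript induction or loss, quantified by qRT-PCR and normalized to ACTB, GAPDH and POLR2A. Human HepaRG cells receive test chemicals for 48 h at eight half-log concentrations from 100 uM in 0.5% DMSO.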

The structures appear in SMILES notation. Activity calls are given as the source filed them. How the source made its calls: active means hit-call score of the fitted dose curve at least 0.9, where 1 is the maximum; inactive means score below 0.9.

Chain of Cytochrome P450 3A7 (Homo sapiens) (P24462 whole entry, looked up): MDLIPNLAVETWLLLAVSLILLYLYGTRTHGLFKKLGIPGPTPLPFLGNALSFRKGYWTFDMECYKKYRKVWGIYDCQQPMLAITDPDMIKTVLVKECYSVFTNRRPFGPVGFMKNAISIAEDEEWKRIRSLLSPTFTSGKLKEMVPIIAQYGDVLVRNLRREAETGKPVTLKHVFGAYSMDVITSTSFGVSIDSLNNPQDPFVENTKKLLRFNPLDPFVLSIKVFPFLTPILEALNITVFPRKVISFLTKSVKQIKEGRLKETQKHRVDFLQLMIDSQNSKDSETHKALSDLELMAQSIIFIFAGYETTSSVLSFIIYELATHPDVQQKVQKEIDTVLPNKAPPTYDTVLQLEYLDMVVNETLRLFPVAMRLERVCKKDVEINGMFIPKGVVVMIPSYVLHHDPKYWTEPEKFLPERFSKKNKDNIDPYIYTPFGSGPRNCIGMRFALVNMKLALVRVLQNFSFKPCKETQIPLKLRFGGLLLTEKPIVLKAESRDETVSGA
Chain of Cytochrome P450 3A4 (Homo sapiens) (P08684 whole entry, looked up): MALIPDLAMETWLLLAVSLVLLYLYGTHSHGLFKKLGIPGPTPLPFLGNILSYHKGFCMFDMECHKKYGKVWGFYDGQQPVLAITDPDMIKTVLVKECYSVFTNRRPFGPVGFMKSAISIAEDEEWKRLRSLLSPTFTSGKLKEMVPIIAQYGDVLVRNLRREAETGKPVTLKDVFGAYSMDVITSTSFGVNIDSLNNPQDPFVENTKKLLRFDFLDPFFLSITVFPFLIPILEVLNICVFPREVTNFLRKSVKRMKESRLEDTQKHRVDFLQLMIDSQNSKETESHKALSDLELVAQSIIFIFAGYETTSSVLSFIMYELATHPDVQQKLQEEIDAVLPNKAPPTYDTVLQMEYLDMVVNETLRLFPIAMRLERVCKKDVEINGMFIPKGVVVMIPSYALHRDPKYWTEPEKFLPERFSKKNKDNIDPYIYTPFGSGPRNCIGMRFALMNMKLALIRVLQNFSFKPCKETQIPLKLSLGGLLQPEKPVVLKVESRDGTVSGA
Chain of Caspase-3 (Homo sapiens) (P42574 whole entry, looked up): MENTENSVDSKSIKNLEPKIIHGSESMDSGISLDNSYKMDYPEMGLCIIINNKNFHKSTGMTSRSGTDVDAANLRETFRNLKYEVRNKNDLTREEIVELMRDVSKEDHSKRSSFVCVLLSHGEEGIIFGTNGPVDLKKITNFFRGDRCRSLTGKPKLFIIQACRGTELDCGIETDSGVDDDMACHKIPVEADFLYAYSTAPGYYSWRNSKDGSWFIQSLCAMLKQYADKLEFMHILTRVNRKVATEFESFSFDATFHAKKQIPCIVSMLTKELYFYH
Chain of Cytochrome P450 2C19 (Homo sapiens) (P33261 whole entry, looked up): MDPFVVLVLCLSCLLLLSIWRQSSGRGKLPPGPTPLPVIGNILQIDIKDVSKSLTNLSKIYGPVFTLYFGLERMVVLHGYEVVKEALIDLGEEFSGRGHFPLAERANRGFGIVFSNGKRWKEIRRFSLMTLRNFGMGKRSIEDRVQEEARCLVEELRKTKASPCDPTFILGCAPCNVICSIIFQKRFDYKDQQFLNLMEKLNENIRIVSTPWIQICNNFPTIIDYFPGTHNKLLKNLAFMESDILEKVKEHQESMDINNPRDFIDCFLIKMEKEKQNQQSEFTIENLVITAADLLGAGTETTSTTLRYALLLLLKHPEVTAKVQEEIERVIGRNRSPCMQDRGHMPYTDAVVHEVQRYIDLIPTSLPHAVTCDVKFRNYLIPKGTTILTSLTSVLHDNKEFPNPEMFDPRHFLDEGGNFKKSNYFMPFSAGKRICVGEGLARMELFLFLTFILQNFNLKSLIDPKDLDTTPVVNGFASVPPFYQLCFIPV

Turning to `Cc1ccc(S(=O)(=O)O)cc1C`, the result (in assay [1]; with Caspase-3 (Homo sapiens); in assay [2]; in [3]; in assay [4]; in [5]) was inactive. Besides, the compound was classed as inactive (in assay [6]; with CYP2C8 (gene 1558); in the assay with CYP2C9 (gene 1559); in the assay with CYP2E1 (gene 1571); with CYP4A11 (gene 1579); in assay [7]). Also, the outcome (in [8]; in assay [9]; in [10]; in assay [11]; in assay [12]; in the assay with CYP3A5 (gene 1577)) was inactive. Moreover, the outcome in [13] and in assay [14] was inactive.
Take `C[C@](N)(Cc1ccc(O)c(O)c1)C(=O)O`: the compound was classed as inactive (in assay [1]; in the assay with Caspase-3 (Homo sapiens); in assay [2]; in assay [3]; in assay [4]; in assay [5]). The result (in [6]; with CYP2C8 (gene 1558); in the assay with CYP2C9 (gene 1559); in the assay with CYP2E1 (gene 1571); in the assay with CYP4A11 (gene 1579); in assay [7]) was inactive. The compound was called inactive (in assay [8]; in assay [9]; in assay [10]; in [11]; in assay [12]; in the assay with CYP3A5 (gene 1577)). In addition, the outcome in [13] and in assay [14] was inactive.
As usually defined, the AC50 is the midpoint of the concentration-response curve, whichever way the signal moves. Take `CCOc1cccc(-n2cc(C(=O)N3CCN(c4cc(C(=O)O)c5ccccc5c4)CC3)nc2-c2ccc(C)cc2)c1`: the AC50 in [1] was 80.7 µM (active); with Caspase-3 (Homo sapiens), 82.9 µM (active); in assay [3], 27.7 µM (active); in assay [4] it was 87.9 µM (active); in assay [5] it was 26.5 µM (active); in assay [6], 32.6 µM (active). Further, the AC50 with CYP2C8 (gene 1558) was 25.6 µM (active); with CYP2C9 (gene 1559) it was 31.6 µM (active); in the assay with CYP2E1 (gene 1571) it was 14.7 µM (active); with CYP4A11 (gene 1579), 28.9 µM (active); in [7], 31.1 µM (active); in [9] it was 88 µM (active). Besides, the AC50 is 83.7 µM (active) in assay [10], 80.5 µM (active) in the assay with CYP3A5 (gene 1577), 30.2 µM (active) in assay [13] and 29.8 µM (active) in assay [14]. The outcome in assay [2], in [11] and in assay [12] was inactive.

The record behind these values is PubChem BioAssay (EPA / NIEHS).
